PPARg SRC1 recr: PPARgamma agonists recruiting SRC-1 coactivator, primary screen, biochemical | Peroxisome proliferator-activated receptor gamma (Homo sapiens), P37231 | PPARgamma-SRC-1 coactivator recruitment biochemical assay | activation, % at 8 µM | 200,000 compounds, 0.41% hits | AID 631, 2007; in the data active = activation above about 19%;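 note: 0% = DMSO and 100% = reference agonist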
Target sequence (P37231 whole entry, looked up): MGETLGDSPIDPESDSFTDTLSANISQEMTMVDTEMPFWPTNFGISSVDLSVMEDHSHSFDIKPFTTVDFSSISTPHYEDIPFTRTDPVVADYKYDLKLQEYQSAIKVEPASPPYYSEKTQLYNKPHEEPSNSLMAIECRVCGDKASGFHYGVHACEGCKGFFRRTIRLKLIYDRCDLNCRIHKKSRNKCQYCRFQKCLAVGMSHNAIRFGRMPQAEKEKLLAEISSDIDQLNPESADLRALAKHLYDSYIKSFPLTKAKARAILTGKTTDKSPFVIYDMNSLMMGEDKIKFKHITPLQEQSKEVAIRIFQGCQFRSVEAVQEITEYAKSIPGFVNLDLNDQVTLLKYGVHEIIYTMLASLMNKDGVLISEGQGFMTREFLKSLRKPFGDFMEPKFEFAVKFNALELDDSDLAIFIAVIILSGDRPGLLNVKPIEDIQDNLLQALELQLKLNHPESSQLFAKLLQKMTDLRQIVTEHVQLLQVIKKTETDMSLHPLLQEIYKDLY
SRC3 TRFRET art: TR-FRET detection interference compounds, artefact control for PPARgamma SRC-3 recruitment agonists, biochemical, TR-FRET ratio. TR-FRET artefact counter-screen, PPARgamma/SRC-3 format; hits give high values. TR-FRET ratio at 8 µM. AID 1048, 2008. 99,000 compounds, 0.39% hits
SRC1 TRFRET art: TR-FRET detection interference compounds, primary screen, artefact control for PPARgamma SRC-1 recruitment agonists, biochemical, TR-FRET emission ratio. TR-FRET detection artefact counter-screen; hits give high values. TR-FRET ratio at 8 µM. 99,000 compounds, 0.34% hits. AID 1051, 2008; in the data active = TR-FRET ratio above about 2300
SRC2 TRFRET art: TR-FRET signal artefacts, primary screen, artefact control for PPARgamma SRC-2 agonist project, biochemical. TR-FRET artefact counter-screen; hits give high values. AID 1049, 2008. TR-FRET ratio at 8 µM. 200,000 compounds, 0.4% hits
PPARg SRC2 recr: agonists of PPARg-SRC-2 recruitment, primary screen, biochemical, HTS; PPARgamma LBD-SRC-2 recruitment; activation, % at 8 µM; 200,000 compounds, 0.34% hits; Peroxisome proliferator-activated receptor gamma (Homo sapiens), P37231; in the data active = activation above about 22%;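 note: 0% = vehicle and 100% = reference agonist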
PPARg SRC-3 ag: PPARgamma agonists recruiting SRC-3 coactivator, primary screen, biochemical | 200,000 compounds, 0.26% hits | activation, % at 8 µM | biochemical PPARgamma/SRC-3 coactivator recruitment assay | Peroxisome proliferator-activated receptor gamma (Homo sapiens), P37231; in the data active = activation above about 23%;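 note: 0% = DMSO and 100% = reference agonist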
* hit, by the source's call; . = no result given. Most compounds without a hit are left out; they make up all but 0.84% or so of the library. Cut-off read from the data, not from the text of the source, unless noted: active = TR-FRET ratio above about 2000; inactive = the rest.

SMILES | PPARg SRC1 recr | SRC3 TRFRET art | SRC1 TRFRET art | SRC2 TRFRET art | PPARg SRC2 recr | PPARg SRC-3 ag
N#Cc1c(N)sc(=S)c2c1CCCC2 | 12 | . | . | 2023* | 19 | 21
CC(=O)c1ccc(-n2c(SCC(=O)c3c[nH]c4ccccc34)nc3ccccc3c2=O)cc1 | 4 | 2096* | 2168 | 1706 | 11 | 5
Cc1ccc(Oc2nnc(-c3cccs3)c3ccccc23)cc1C | -2 | 1668 | 1774 | 1532 | -8 | 4
COC(=O)c1ccccc1C(=O)c1ccc2c(c1)NC(=O)CO2 | -6 | 1530 | 1754 | 1559 | -3 | 2
CCCn1cc(SCC(=O)Nc2ccc3c(c2)OCO3)c2ccccc21 | 5 | . | . | 1751 | 11 | 15
O=C(c1cccc(C(F)(F)F)c1)N1CCN(c2cc(=O)[nH]nc2-c2ccccc2)CC1 | -9 | . | . | 1357 | -10 | 33*
Cc1[nH]n(-c2cccc(Cl)c2)c(=O)c1C=NCC(C)C | -1 | 1530 | 1936 | 1571 | 4 | -2
CCOC(=O)c1sc(=NC(=O)c2cccc(OC)c2)n(C)c1C | 80* | . | . | 1534 | -1 | -5
COc1ccc2oc(C(=O)CCC(=O)O)c(N)c2c1 | 0 | . | . | 1609 | 9 | 18
NS(=O)(=O)c1ccc(NC(=S)Nc2ccn(Cc3cccc4ccccc34)n2)cc1 | 7 | 1558 | 1642 | 1490 | 1 | 6
COc1ccc(-c2cc(C(F)F)n3ncc(C(=O)N4CCCc5ccccc54)c3n2)cc1 | -4 | 1947 | 1529 | 1419 | -3 | 26*
CN(CC1CCCO1)S(=O)(=O)c1ccc(C(=O)Nc2nc3cc4c(cc3s2)OCO4)cc1 (stereo not drawn) | 9 | . | . | 1631 | 23* | 4
CSCCNC(C)=O | -1 | . | . | 2040* | 24* | 2
COc1ccccc1NC(=O)C1=C(C)NC(SCC(=O)c2ccc(C)cc2)=C(C#N)C1c1ccco1 (stereo not drawn) | 11 | . | . | 2554* | 9 | 23
CC(C)(C)c1ccc(C(=O)NCC(=O)OCC(=O)c2ccc3c(c2)-c2ccccc2C3)cc1 | 1 | 1890 | 2576* | 2064* | 7 | 2
CCOC(=O)c1cc(-c2ccc3c(c2)OCO3)nc2onc(C)c12 | 2 | . | . | 1971* | 10 | -4
CCOc1ccc(C(CC(=O)O)NC(=O)COc2ccccc2OC)cc1OC (stereo not drawn) | 1 | 1573 | 1616 | 1531 | 4 | -4
S=C(NCc1ccc(Cl)cc1Cl)Nc1ccccc1 | 6 | 1623 | 1828 | 1553 | 3 | 23*
Cc1ccnc(NC(=O)CCCOc2cc(=O)n(C)c3ccccc23)c1 | -7 | . | . | 1577 | -1 | -4
O=C(C1=C(O)C(=O)N(Cc2cccnc2)C1c1ccccn1)c1cccs1 (stereo not drawn) | 8 | 1707 | 1873 | 1665 | 5 | 3
CSc1ccccc1NC(=O)c1cc2ncc(Br)cn2n1 | 19 | 2070* | 2400* | 1853 | 6 | 3
CCOc1cc(CNc2ccc(N3CCCC3)cc2)cc(Cl)c1OC | 11 | 1773 | 2142 | 2050* | 16 | 5
Cc1ccc(S(=O)(=O)N2CCCN(S(=O)(=O)c3ccc4c(c3)OCCO4)CC2)cc1 | 7 | . | . | 1679 | 5 | -10
COc1ccc(C(=O)Nn2c(SCC(=O)c3ccc(Cl)cc3)nc3ccccc3c2=O)cc1 | -1 | . | . | 2000* | 5 | 7
CCCN1C=CC(=C/C=C(\C#N)C(=O)OCC)C=C1 | 17 | . | . | 1797 | 20 | 14
SMILES | PPARg SRC1 recr | SRC3 TRFRET art | SRC1 TRFRET art | SRC2 TRFRET art | PPARg SRC2 recr | PPARg SRC-3 ag
Cc1ccc(C)c(/C=N/n2cc(-c3ccccc3)[nH]c2=S)c1 | -3 | 1480 | 1705 | 1728 | 5 | 3
Cc1nc2ncccn2c1-c1csc(Nc2ccccc2)n1 | 2 | 1596 | 1937 | 1514 | 5 | 2
Cc1cc(SCC(=O)Nc2cccc(S(=O)(=O)N3CCOCC3)c2)nc2ccccc12 | 1 | 2197* | 2263 | 1663 | -4 | 3
COC(=O)c1ccc2c(c1)NC(=O)C(N1CCCC1)S2 (stereo not drawn) | 0 | . | . | 1526 | 4 | 1
COC(=O)c1nnn(-c2nonc2N)c1COc1ccc(C=O)cc1OC | 13 | 1539 | 1530 | 1449 | -2 | -3
COc1ccccc1OCC(=O)Nc1nc(-c2ccc(S(=O)(=O)N3CCOCC3)cc2)cs1 | -2 | . | . | 2294* | 1 | -10
